Source: PubChem
Shown are actives, neighbours in structure and some others; about 1.6% of the full set was active somewhere.
PfHsp40 yeast – rescue of yeast from PfHsp40 toxicity, primary screen, S. cerevisiae, ATP luminescence | AID 504582, 2011 | S. cerevisiae expressing PfHsp40, growth rescue | 0.68% of 340,000 active | growth rescue, % at 12.5 µM; in the data active means growth rescue above about 28%, passing the limit was not always enough; inconclusive means no clear call, values can overlap the other calls;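 further: yeast W303a lacking pdr1 and pdr3 grown in galactose medium; growth measured after three days at 30 °C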
Vc quorum ag-1 – inducers of Vibrio cholerae quorum light production without autoinducers, primary screen, BH1578 luxS cqsA deficient, single point; V. cholerae BH1578 lux reporter, luminescence, 6 h; activation, % at 18.7 µM; 0.16% of 350,000 active; in the data active means activation mostly above about 9.7%, no sharp cut-off; inconclusive means no clear call, values can overlap the other calls; inactive means mostly below about 3.7%
SARS 3CLpro inh – SARS-CoV 3CLpro protease inhibitors, primary screen, biochemical, quenched FRET; recombinant SARS-CoV 3CLpro, quenched FRET peptide cleavage; 0.14% of 290,000 active; Replicase polyprotein 1ab (Severe acute respiratory syndrome coronavirus), P0C6X7; inhibition, % at 6 µM; in the data active means inhibition above about 12%
PrPC surface inh – inhibitors of human cell surface prion protein PrPC, primary screen, cell-based, TR-FRET; TR-FRET read-out; inhibition, % at 13.8 µM; 0.43% of 370,000 active; in the data active means inhibition above about 24%; further: 0% = median of the test wells and 100% = reference compound wells
PrP 5UTR inh – inhibition of PrP 5' UTR reporter expression; 0.35% of 340,000 active; cell-based PrP 5' UTR mRNA reporter, plate reader; inhibition, % (test concentration not listed); in the data active means inhibition above about 52%; further: 0 = median of the neutral control wells
SSB-PriA inh – inhibitors of Klebsiella pneumoniae PriA binding to SSB C-terminal tail, primary screen, biochemical, AlphaScreen; AlphaScreen SSBct-PriA binding, biotinylated peptide; inhibition, % at 33 µM; AID 1272365, 2023; PriA–SSB C-terminal tail interaction (Klebsiella pneumoniae); 0.6% of 430,000 active; in the data active means inhibition mostly above about 37%, no sharp cut-off; inactive means mostly below about 20%;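 further: plate controls were negative control peptide for no effect and reference peptide for full effect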
Vc quorum ag-2 – V. cholerae lux activation without autoinducers – BH1578 luxS cqsA deficient, cherry-pick, plate reader, dose response; shares compounds with Vc quorum ag-1; 620 tested, under 10 active; AID 602243, 2012; V. cholerae BH1578 lux reporter, luminescence, 6 h; activation, % at 50 µM; call rule not given here
HeLa tox – HeLa cell cytotoxicity, dose response, cytotoxicity control, 24 h, dry powder | shares compounds with Vc quorum ag-1 | HeLa viability, CellTiter-Glo ATP luminescence | activity change, negative = cytotoxicity, % at 35 µM | 25 tested, under 10 active | AID 624140, 2012;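 active means signal drop with fitted half-maximal concentration at or below twice the highest valid dose; inconclusive means flat curve with 30 to 70% loss, or poor fit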
* = called active by the depositor.

For COc1ccc(Cl)cc1C(=O)NCCOc1ccc(F)cc1 the results were SSB-PriA inh -19.0.
CSc1ccccc1C(=O)Nc1nc2ccccc2[nH]1 was read as PfHsp40 yeast -0.5, Vc quorum ag-1 -3.3, SARS 3CLpro inh -1.3, PrPC surface inh 11.1, PrP 5UTR inh -90.8 and SSB-PriA inh 6.2.
Screening COCCN1CCCc2ccc(NS(=O)(=O)c3ccc(F)cc3F)cc21 returned SSB-PriA inh 12.0.
For O=C(NC(=S)Nc1cccc(NC(=O)c2ccccc2Cl)c1)c1cccs1 the results were PfHsp40 yeast -0.3, Vc quorum ag-1 -2.4, SARS 3CLpro inh 2.8, PrPC surface inh 2.4, PrP 5UTR inh -14.0 and SSB-PriA inh 13.6.
Screening Cc1ccc(CN(Cc2cc3cc(C)ccc3[nH]c2=O)C(=O)N2CCOCC2)cc1 returned PfHsp40 yeast -0.9, Vc quorum ag-1 16.7*, SARS 3CLpro inh -0.5, PrPC surface inh 7.0, PrP 5UTR inh -10.6, SSB-PriA inh -11.6 and Vc quorum ag-2 6.8.
Screening CCn1c(CC(=O)Nc2cccc(Cl)c2Cl)nnc1SCCOc1ccc(OC)cc1 returned PfHsp40 yeast -0.3, SARS 3CLpro inh 1.4, PrP 5UTR inh -20.9, SSB-PriA inh -4.9, Vc quorum ag-2 inactive and HeLa tox 6.6.
`Cc1ccc(NC(=S)NCCc2c[nH]c3ccccc23)cc1` gave PfHsp40 yeast -0.6, Vc quorum ag-1 16.7*, SARS 3CLpro inh 5.8, PrPC surface inh 5.5, PrP 5UTR inh -16.3, SSB-PriA inh 15.3 and Vc quorum ag-2 0.1.
For CC1CCCN(C(=O)Cn2c(-c3nonc3N)nc3ccccc32)C1 (stereo unspecified) the results were PfHsp40 yeast -1.2, Vc quorum ag-1 14.3, SARS 3CLpro inh 3.3, PrPC surface inh 1.1, PrP 5UTR inh -4.3, SSB-PriA inh -6.8 and Vc quorum ag-2 0.7.
Screening CCOC(=O)c1c(SCC(=O)Nc2ccccc2C(F)(F)F)nc(=O)[nH]c1C returned SSB-PriA inh 5.0.
For CN(CC1Cc2ccccc2CO1)C(=O)NCc1cccs1 (stereo unspecified) the results were SSB-PriA inh -16.0.
For COc1ccc(NS(=O)(=O)c2cccc(C(=O)N3CCCC(C)C3)c2)cc1 (stereo unspecified) the results were PfHsp40 yeast -0.6, Vc quorum ag-1 19.3, PrPC surface inh -5.7, PrP 5UTR inh -4.0, SSB-PriA inh -12.0 and Vc quorum ag-2 0.0.
Screening O=C(Oc1ccc(=O)n(-c2ccccc2)n1)c1cccc(Cl)c1 returned PfHsp40 yeast 0.3, Vc quorum ag-1 25.0*, SARS 3CLpro inh 4.4, PrPC surface inh 4.9, PrP 5UTR inh -25.2, SSB-PriA inh -11.1 and Vc quorum ag-2 0.3.
Cc1ccc(S(=O)(=O)NCC2CCN(c3ncccn3)CC2)s1 was read as SSB-PriA inh -7.0.
`CCn1c(=NS(=O)(=O)c2ccc(C)cc2)sc2c(C)cc(C)cc21` gave SSB-PriA inh 1.0.
For CCOC(=O)CC(=O)Nc1nnc(C(C)C)s1 the results were PfHsp40 yeast 0.6, Vc quorum ag-1 16.7*, SARS 3CLpro inh 0.3, PrPC surface inh 1.4, PrP 5UTR inh -31.1, SSB-PriA inh -24.5 and Vc quorum ag-2 0.0.
Screening Cc1ccc(OCCC(=O)OCC(=O)Nc2ccc3c(c2)OCO3)cc1 returned PfHsp40 yeast 0.0, Vc quorum ag-1 14.3, PrPC surface inh 1.1, PrP 5UTR inh -10.1, SSB-PriA inh 3.2 and Vc quorum ag-2 -0.1.
`COC(=O)c1c(NC(=O)c2cc(Cl)ccc2Cl)sc2c1CCN(C(C)C)C2` gave SSB-PriA inh 8.0.
For O=C(O)CN1C(=O)/C(=C\c2cc(Br)ccc2OCc2ccccc2Cl)SC1=S the results were PfHsp40 yeast 0.5, Vc quorum ag-1 -0.6, SARS 3CLpro inh -3.0, PrPC surface inh 3.5, PrP 5UTR inh -14.5 and SSB-PriA inh 8.0.
COc1ccc(-c2nnc3c4ccccc4c(C)nn23)cc1 was read as PfHsp40 yeast -0.3, Vc quorum ag-1 12.5, SARS 3CLpro inh -1.5, PrPC surface inh 13.1, PrP 5UTR inh -40.2, SSB-PriA inh -11.2 and Vc quorum ag-2 1.8.
For O=C(O)c1cn[nH]c1-n1cnnn1 the results were PfHsp40 yeast 4.1, Vc quorum ag-1 1.8, SARS 3CLpro inh -3.0, PrPC surface inh -1.8, PrP 5UTR inh -19.1, SSB-PriA inh 9.8 and Vc quorum ag-2 0.1.
`Cc1nn(-c2ccccc2)c(C)c1NC(=O)COC(=O)c1cc(Br)ccc1O` gave PfHsp40 yeast -1.0, Vc quorum ag-1 26.8, PrPC surface inh 9.2, PrP 5UTR inh 0.4, SSB-PriA inh -5.7 and Vc quorum ag-2 0.6.
COc1ccccc1NC(=O)N1CCC(CNC(=O)Nc2c(F)cccc2F)CC1 was read as SSB-PriA inh -8.0.
For C=CCN1C(=O)/C(=C\N(C)C)SC1=NS(=O)(=O)c1cccs1 the results were SSB-PriA inh -9.0.
C/C(=N\NC(=O)c1cc(C)nc2ccccc12)c1ccccn1 was read as PfHsp40 yeast -0.3, Vc quorum ag-1 -1.7, PrPC surface inh 3.0 and PrP 5UTR inh 29.7.
Screening O=C(O)C1C2CCC(C2)C1C(=O)Nc1cc(F)ccc1F (stereo unspecified) returned PfHsp40 yeast 0.5, Vc quorum ag-1 16.7*, SARS 3CLpro inh 2.6, PrPC surface inh 3.4, PrP 5UTR inh -19.8, SSB-PriA inh -5.6 and Vc quorum ag-2 -0.1.
`O=c1oc2c(CN3CCOCC3)c(O)c(Cl)cc2c2c1CCC2` gave PfHsp40 yeast 0.5, Vc quorum ag-1 31.5*, SARS 3CLpro inh -3.7, PrPC surface inh 5.4, PrP 5UTR inh -16.0 and Vc quorum ag-2 4.4.
`Cc1cc(C)cc(NC(=O)N2CCN(c3ccc4nnc(C)n4n3)CC2)c1` gave SSB-PriA inh -11.0.
`CCOC(=O)c1sc(NC(=O)c2ccc(OC)cc2OC)c(C#N)c1C` gave SSB-PriA inh 5.0.
For CN1C(=O)C(C)(C)COc2ccc(NC(=O)COc3ccc(F)cc3)cc21 the results were SSB-PriA inh 21.0.
